aSyn yeast inh – alpha-synuclein toxicity inhibition in yeast | Yeast expressing alpha-synuclein, growth rescue, BacTiter-Glo, 24 h | 370,000 tested, 0.14% active | Potency, µM (series often up to 46.1 µM), for inactives: at the top dose growth rescue (activation), hits mostly activators; further: % of control where 0% means no effect; nearly all actives have a fitted effect of over 65% in size
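Screening used galactose-induced yeast with toxic alpha-synuclein levels, exposed to compound for 24 hr at 30 deg C. Cell growth, read with BacTiter-Glo luminescence, gave the measured signal.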
TDP-43 yeast inh – TDP-43 toxicity inhibition in yeast | AID 652104 | Potency, µM (titrated, usually from 46.1 µM), without a hit: at the highest dose growth rescue (activation), most hits filed as activators | TDP-43 expressing yeast growth rescue, BacTiter-Glo, 24 h | 410,000 tested, 1.8% active; further: % of control where 0% means no effect; nearly all actives have a fitted effect of over 50% in size
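Yeast expressing TDP-43 (pregrown in raffinose, seeded at OD600=0.02 in galactose medium) exposed to compounds 24 hr at 30 deg C. Growth read by BacTiter-Glo luminescence; rescue of toxicity appears as increased signal.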
Abeta yeast res – restores growth of yeast expressing A-beta42 peptide; yeast expressing A-beta42, growth rescue, OD600, 48 h; response scale: 0% DMSO, 100% iron-clioquinol control; Potency, µM (top dose mostly 46.1 µM), actives largely listed as activators; 410,000 tested, 0.063% active; AID 1347071; further: nearly all actives have a fitted effect of over 55% in size
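Yeast A-beta toxicity model in growth medium with pinned compounds, 48 h at 30 C; growth read as absorbance at 600 nm. Normalized to FeCl3/clioquinol equimolar mix (positive) and DMSO (negative).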
FUS yeast rescue – rescues growth of FUS-expressing yeast; S. cerevisiae FUS-expressing, growth rescue, OD600, 24 h; Potency, µM (highest dose often 76.6 µM), actives largely listed as activators; 390,000 tested, 0.24% active; AID 1347120;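 further: plate controls were DMSO vehicle for no effect and reference control for full effect; nearly all actives have a fitted effect of over 55% in size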
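Yeast expressing FUS under galactose induction, OD 0.005 in 2% galactose medium; compounds in a dilution series, 24 h at 30C. Growth rescue by absorbance at 600 nm; CP55940 positive control, DMSO negative.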
The depositor's hits bear a star. Hits are enriched below; roughly 2.1% of the tested compounds scored in any of these assays. The call rests on the fitted dose curve; in most records, active means well fitted curve in the direction sought with a large enough effect; inconclusive means small, poorly fitted or top-dose-only effect, or another doubt; inactive means no such curve, though single readings can be large; an effect the other way counts as inactive or inconclusive. Potency means the concentration at half of the fitted maximal effect.

CC1(Cc2ccccc2OC(F)(F)F)C(=O)Nc2ccc(-c3ccsc3)cc21 (configuration not stated) was read as aSyn yeast inh -60.5%, TDP-43 yeast inh 20µM*, Abeta yeast res inactive and FUS yeast rescue inactive.
For CC(=O)NC(C)(c1ccccc1)c1nc(-c2cncnc2)cs1 (configuration not stated) the results were aSyn yeast inh -30.9%, TDP-43 yeast inh 4.8%, Abeta yeast res inactive and FUS yeast rescue inactive.
Screening N#Cc1cc(N)ccc1Sc1ccccc1 returned aSyn yeast inh 12.5%, TDP-43 yeast inh 11.2µM*, Abeta yeast res inactive and FUS yeast rescue inactive.
Screening COc1ccc(/C=C(/C(=O)Nc2ccccc2C(=O)NC(C)C)c2ccccc2)cc1 returned aSyn yeast inh -12.6%, TDP-43 yeast inh 20µM*, Abeta yeast res inactive and FUS yeast rescue inactive.
Fc1ccccc1Cn1c(-c2ccccc2)nc2ccccc21 was read as TDP-43 yeast inh 22.4µM*, Abeta yeast res inactive and FUS yeast rescue inactive.
Screening Cc1cccc(OCCn2c(NC(=O)c3ccco3)nc3ccccc32)c1 returned aSyn yeast inh 5.1%, TDP-43 yeast inh 15.8µM*, Abeta yeast res inactive and FUS yeast rescue inactive.
`O=C(c1ccc(CS(=O)(=O)c2c(Cl)cccc2Cl)o1)N1CCCC1` gave aSyn yeast inh -8.1%, TDP-43 yeast inh 14.0%, Abeta yeast res inactive and FUS yeast rescue inactive.
`Cc1nnc(SCC(=O)Nc2cc(-c3cc(C)c(C)cc3C)nn2-c2ccccc2)s1` gave aSyn yeast inh 0.7%, TDP-43 yeast inh inconclusive, Abeta yeast res inactive and FUS yeast rescue 25.1µM*.
CCCCc1cccc2[nH]cc(C)c12 was read as FUS yeast rescue inactive.
For O=C(c1cccc(I)c1)N1CCC(Oc2cccnc2)CC1 the results were FUS yeast rescue inactive.
Screening C=CCCC(=O)N[C@H]1CC[C@@]23CCCN2C(=O)CCC[C@H]3[C@H]1C returned FUS yeast rescue inactive.
Cn1c(SCc2ccc(Cl)cc2)nnc1-c1ccc(NC(=O)CCc2ccccc2)cc1 was read as aSyn yeast inh -9.4%.
Screening CC(C)Cc1nn2c(=O)cc(COC(=O)c3ccc(NC(=O)C4CCCCC4)cc3)nc2s1 returned TDP-43 yeast inh 12.4%, Abeta yeast res inactive and FUS yeast rescue inactive.
`COc1ccccc1[C@H]1C(c2ccc(F)cc2)=NN(c2ccccc2)[C@@H]1CO` gave aSyn yeast inh 0.2%, TDP-43 yeast inh 28.2µM*, Abeta yeast res inactive and FUS yeast rescue inactive.
Screening CC(C)N(Cc1nc(-c2ccccc2)no1)S(=O)(=O)c1ccccc1 returned aSyn yeast inh 5.8%, TDP-43 yeast inh inconclusive, Abeta yeast res inactive and FUS yeast rescue inactive.
CCCCNC(=S)N1CCn2cccc2C1c1ccccc1 (configuration not stated) was read as aSyn yeast inh -6.4%, Abeta yeast res inactive and FUS yeast rescue inactive.
Cc1nc2ccccc2cc1OCc1ccccc1 was read as aSyn yeast inh 3.2%, TDP-43 yeast inh 17.8µM*, Abeta yeast res inactive and FUS yeast rescue inactive.
Screening CCc1ccc(CNCC(=O)N2CCC3(CC2)OCCO3)s1 returned FUS yeast rescue inactive.
`O=C1CC(c2ccccc2)=NO1` gave aSyn yeast inh 15.8µM*, TDP-43 yeast inh 10µM*, Abeta yeast res inactive and FUS yeast rescue inactive.
CCOC(=O)[C@]12CCCC=C1N(CCC1=CCCCC1)C(=O)[C@H](CC(=O)NCc1ccccc1)C2 was read as aSyn yeast inh 3.4%, TDP-43 yeast inh 22.4µM*, Abeta yeast res inconclusive and FUS yeast rescue inconclusive.
`Nc1cccc2c1C(=O)N(c1ccccc1)C2=O` gave aSyn yeast inh -17.1%, TDP-43 yeast inh 35.5µM*, Abeta yeast res inactive and FUS yeast rescue inactive.
Screening O=C(c1cccc(C(F)(F)F)c1)N1CCOc2ccccc21 returned aSyn yeast inh -0.6%, TDP-43 yeast inh 14.1µM*, Abeta yeast res inactive and FUS yeast rescue inactive.
`COC(=O)Cn1c(SCCOc2ccccc2Cl)nc2ccccc21` gave TDP-43 yeast inh 28.2µM*, Abeta yeast res inactive and FUS yeast rescue inactive.
For CN1C(=O)c2ccccc2Sc2ccc(NC(=O)c3ccccc3F)cc21 the results were TDP-43 yeast inh 17.8µM*, Abeta yeast res inactive and FUS yeast rescue inactive.
CCOC1=C2CN(S(=O)(=O)c3ccc(C)cc3)[C@H](c3cccc4ccccc34)C[C@H]2[C@H]2C(=O)N(c3ccccc3)C(=O)[C@H]2C1 was read as aSyn yeast inh 14.1µM*, TDP-43 yeast inh 18.6%, Abeta yeast res inactive and FUS yeast rescue inactive.
`FC(F)(F)c1cc(-c2ccco2)nc(NCc2ccco2)n1` gave aSyn yeast inh 1.4%, TDP-43 yeast inh inconclusive, Abeta yeast res inactive and FUS yeast rescue inactive.
For COCc1cccc(-c2csc(C(C)(O)c3cccc(F)c3)n2)c1 (configuration not stated) the results were aSyn yeast inh -5.6%, TDP-43 yeast inh 35.5µM*, Abeta yeast res inactive and FUS yeast rescue inactive.
Screening COc1cccc(-c2nnc(NC(=O)c3cccc(F)c3)o2)c1 returned aSyn yeast inh 12.8%, TDP-43 yeast inh inconclusive, Abeta yeast res inactive and FUS yeast rescue inactive.
Screening O=C(CSCC(=O)N1CCCCC1)Nc1nc(-c2ccc(Cl)s2)cs1 returned aSyn yeast inh -11.7%, TDP-43 yeast inh 20µM*, Abeta yeast res inactive and FUS yeast rescue inactive.
For O=C(Nc1nc(-c2ccncc2)cs1)c1ccco1 the results were aSyn yeast inh -8.2%, TDP-43 yeast inh -16.6%, Abeta yeast res inactive and FUS yeast rescue inconclusive.
`CC(C)c1cccc(NC(=O)COC(=O)c2ccccc2OCc2cccc(Br)c2)c1` gave aSyn yeast inh 2.8%.
For Cc1cc2c([nH]c3ccccc32)c2c1OC(C)(C)C=C2 the results were aSyn yeast inh 1.6%, TDP-43 yeast inh 28.2µM*, Abeta yeast res inactive and FUS yeast rescue inactive.
For C[C@@H]1CCN(C2CC2)S(=O)(=O)c2c(cccc2N2CC[C@H](O)C2)O1 the results were FUS yeast rescue inactive.
For Cc1ccc(NC(=O)[C@H]2CC(=O)O[C@@H]2c2ccccc2)cc1C the results were FUS yeast rescue inactive.
COc1ccc(-c2nc3scc(CCNS(=O)(=O)c4c(C)cc(C)cc4C)n3n2)cc1OC was read as TDP-43 yeast inh 22.4µM*, Abeta yeast res inactive and FUS yeast rescue inactive.
For COc1ccc(-c2nnc3n2N=C(c2cccc([N+](=O)[O-])c2)CS3)cc1 the results were FUS yeast rescue inactive.
`c1csc(-c2nc3c4ccccc4c4ccccc4c3[nH]2)c1` gave aSyn yeast inh 2.7%, TDP-43 yeast inh 20µM*, Abeta yeast res inactive and FUS yeast rescue inactive.

Screens as filed in PubChem.
